The structures appear in SMILES notation. Compounds without any hit were thinned out: in the full panel of roughly 79,000, 15% have a hit. Calls of active or inactive are those of the source. No stated cut-off is given here; in the data, active means growth inhibition above about 70%; inactive means the rest.

The text below walks through data of PubChem BioAssay (NCI).

The nature of the test: NCI Yeast Anticancer Drug Screen. Data for the cln2 rad14 strain (AID 165).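 Further: 0% = growth equal to vehicle treated cultures.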 Particulars: S. cerevisiae cln2 rad14 strain, at 50.0 µM, stronger effect = higher value. As for the experimental part: Growth inhibition of yeast strains with defined genetic alterations is measured as a screen for potential anti-cancer activity. Selected strains with alterations in DNA damage repair or cell cycle control were exposed to compounds and growth inhibition was measured relative to vehicle treated controls. The strain used in this assay is cln2 rad14
Take `S=c1nn[nH]c2ccccc12`: the growth inhibition was 8.1% (inactive). On to `Cc1cc(C(O)(c2ccc(Nc3ccccc3)cc2)c2ccc(Nc3ccc(S(=O)(=O)O)cc3)cc2)ccc1N` (stereo not given), for which the growth inhibition is -16.1% (inactive).

Regarding `Cc1cccc(CO)c1`, the growth inhibition was -57% (inactive). With `CC(=O)c1c[nH]c2ccccc12` the figure was -53.2% (inactive); with `O=c1cc(-c2ccccc2)nc2cc(-c3ccco3)[nH]n12`, 7.9% (inactive); with `CC(=O)N(C)c1ccc([N+](=O)[O-])cc1`, 26.2% (inactive).

As for `CC1CC(O)C2C3(C)CCCC2(COC3=O)C12CCC1(CCOC1=O)O2` (stereo not given), the growth inhibition was 25.9% (inactive). The value for `CC1(C)N=C(N)N=C(N)N1c1ccc(Cl)cc1` was -20.2% (inactive). The value for `CC(=O)Nc1cccc(Cl)c1C` was 4.9% (inactive); that for `O=C(O)CSCSCC(=O)O` was 20.2% (inactive); that for `Cc1cc(Cc2cc(C)c(N)cc2N)c(N)cc1N` was 15.2% (inactive). `O=[N+]([O-])c1ccccc1S(=O)c1ccccc1[N+](=O)[O-]`: the growth inhibition is 20.9% (inactive). With `O=[N+]([O-])c1ccc(Sc2ccncn2)c([N+](=O)[O-])c1` the figure was -5.55% (inactive). With `CC1CCCCN1C(=S)Nc1ccc(S(=O)(=O)N2CCCCC2)cc1` (stereo not given) the figure was -11.2% (inactive). The value for `COc1ccc(C(=O)C(Br)C(Br)C(=O)O)cc1` (stereo not given) was -64.7% (inactive); that for `COc1cccc(COC(=O)Nc2ccccc2)c1OC` was 21.5% (inactive). For the compound `CCOC(=O)c1cc2cccc(OC)c2oc1=O`, the growth inhibition was -4.75% (inactive).

`COC(=O)c1cccc(Br)c1`: the growth inhibition was -29.5% (inactive).

As to `O=C(O)c1ccccc1NCc1ccco1`, the growth inhibition is 7.85% (inactive). With `O=C(N/N=C/c1ccccc1O)Nc1nn[nH]n1` the figure was -7.8% (inactive). With `CN(c1ccccc1)c1ncnc2c1ncn2C` the figure was -4.7% (inactive). Take `Cc1ccc(CCCC(=O)O)c(C)c1`: the growth inhibition is 1.45% (inactive). For `CCC(C)(O)c1ccc(C)cc1` (stereo not given), the growth inhibition was -21.1% (inactive).

With `CC(=O)NCc1cc(C)c(C)cc1C`, the growth inhibition is 9.15% (inactive).

On to `O=C(Cc1ccc(OCc2ccccc2)cc1)NCc1ccc2c(c1)OCO2`, for which the growth inhibition was -10.8% (inactive). For `COc1ccccc1NC(=O)c1cc2cc(Br)ccc2cc1O`, the growth inhibition was 41.6% (inactive).

As to `CO[C@H]1C[C@@H]2CC[C@@H](C)[C@@](O)(O2)C(=O)C(=O)N2CCCC[C@H]2C(=O)O[C@H]([C@H](C)C[C@@H]2CC[C@@H](O)[C@H](OC)C2)CC(=O)[C@H](C)C=C(C)[C@@H](O)[C@@H](OC)C(=O)[C@H](C)C[C@H](C)/C=C/C=C/C=C1C`, the growth inhibition is 85.2% (active). Consider `O=C(/C(=N/O)c1ccccc1)c1ccccc1`, for which the growth inhibition was -25.5% (inactive).

As to `CC(=O)Nc1c(C)cc(C)cc1C`, the growth inhibition is -11.8% (inactive). `COc1cc2cc(c1Cl)N(C)C(=O)C[C@H](OC(=O)[C@H](C)N(C)C(C)=O)[C@]1(C)O[C@H]1[C@H](C)[C@@H]1C[C@@](O)(NC(=O)O1)[C@H](OC)C=C/C=C(\C)C2`: the growth inhibition is 14.1% (inactive).

On to `C=CCNc1ccccc1`, for which the growth inhibition was -36.6% (inactive).

Consider `CC(C)NC(=O)OCc1c(COC(=O)NC(C)C)c(-c2ccc(Cl)c(Cl)c2)n2c1SCC2`, for which the growth inhibition is -1.35% (inactive). The value for `CC(C)C(C#N)(C(C)C)C(C)C` was -29.6% (inactive); that for `CCOC(=O)C1=C(Nc2ccc(Br)cc2)C(=O)N(CC)C1` was 14.9% (inactive). Take `O=C(/C=C/C(=O)c1ccccc1)c1ccccc1`: the growth inhibition is -31.4% (inactive). As for `C=CCOC(=O)C(=O)OCC=C`, the growth inhibition is 1.95% (inactive). The value for `CC(=O)NC(N)=S` was -3.05% (inactive); that for `CC(C)C1CCCCC1O` (stereo not given) was -35.5% (inactive); that for `CC(=O)CC(=O)N(C)C` was -13.9% (inactive).

As for `O=c1[nH]cc(Cl)cc1O`, the growth inhibition was -40.9% (inactive).
